High-throughput results (PubChem BioAssay)
The list is not random: actives were taken first. Their share in the collection is about 0.32%.
Y pestis TopoI = Y. pestis Topo-I inhibition via cleavage products; Y. pestis Topo-I cleavage product accumulation, plate reader; activity, % at 10 µM; 360,000 compounds, 0.064% hits; in the data active = activity above about 50%, passing the limit was not always enough
Mtb BioA inh = BioA (M. tuberculosis) enzyme inhibition; purified M. tuberculosis BioA enzyme, plate reader; inhibition, % at 9.99 µM; 360,000 compounds, 0.096% hits; in the data active = inhibition above about 40%
TcdB inh = TcdB glycohydrolase inhibition. P18177. inhibition, % at 9.99 µM. TcdB glycohydrolase enzymatic assay, plate reader. 350,000 compounds, 0.24% hits; in the data active = inhibition above about 10%
Target sequence (P18177 whole entry, looked up): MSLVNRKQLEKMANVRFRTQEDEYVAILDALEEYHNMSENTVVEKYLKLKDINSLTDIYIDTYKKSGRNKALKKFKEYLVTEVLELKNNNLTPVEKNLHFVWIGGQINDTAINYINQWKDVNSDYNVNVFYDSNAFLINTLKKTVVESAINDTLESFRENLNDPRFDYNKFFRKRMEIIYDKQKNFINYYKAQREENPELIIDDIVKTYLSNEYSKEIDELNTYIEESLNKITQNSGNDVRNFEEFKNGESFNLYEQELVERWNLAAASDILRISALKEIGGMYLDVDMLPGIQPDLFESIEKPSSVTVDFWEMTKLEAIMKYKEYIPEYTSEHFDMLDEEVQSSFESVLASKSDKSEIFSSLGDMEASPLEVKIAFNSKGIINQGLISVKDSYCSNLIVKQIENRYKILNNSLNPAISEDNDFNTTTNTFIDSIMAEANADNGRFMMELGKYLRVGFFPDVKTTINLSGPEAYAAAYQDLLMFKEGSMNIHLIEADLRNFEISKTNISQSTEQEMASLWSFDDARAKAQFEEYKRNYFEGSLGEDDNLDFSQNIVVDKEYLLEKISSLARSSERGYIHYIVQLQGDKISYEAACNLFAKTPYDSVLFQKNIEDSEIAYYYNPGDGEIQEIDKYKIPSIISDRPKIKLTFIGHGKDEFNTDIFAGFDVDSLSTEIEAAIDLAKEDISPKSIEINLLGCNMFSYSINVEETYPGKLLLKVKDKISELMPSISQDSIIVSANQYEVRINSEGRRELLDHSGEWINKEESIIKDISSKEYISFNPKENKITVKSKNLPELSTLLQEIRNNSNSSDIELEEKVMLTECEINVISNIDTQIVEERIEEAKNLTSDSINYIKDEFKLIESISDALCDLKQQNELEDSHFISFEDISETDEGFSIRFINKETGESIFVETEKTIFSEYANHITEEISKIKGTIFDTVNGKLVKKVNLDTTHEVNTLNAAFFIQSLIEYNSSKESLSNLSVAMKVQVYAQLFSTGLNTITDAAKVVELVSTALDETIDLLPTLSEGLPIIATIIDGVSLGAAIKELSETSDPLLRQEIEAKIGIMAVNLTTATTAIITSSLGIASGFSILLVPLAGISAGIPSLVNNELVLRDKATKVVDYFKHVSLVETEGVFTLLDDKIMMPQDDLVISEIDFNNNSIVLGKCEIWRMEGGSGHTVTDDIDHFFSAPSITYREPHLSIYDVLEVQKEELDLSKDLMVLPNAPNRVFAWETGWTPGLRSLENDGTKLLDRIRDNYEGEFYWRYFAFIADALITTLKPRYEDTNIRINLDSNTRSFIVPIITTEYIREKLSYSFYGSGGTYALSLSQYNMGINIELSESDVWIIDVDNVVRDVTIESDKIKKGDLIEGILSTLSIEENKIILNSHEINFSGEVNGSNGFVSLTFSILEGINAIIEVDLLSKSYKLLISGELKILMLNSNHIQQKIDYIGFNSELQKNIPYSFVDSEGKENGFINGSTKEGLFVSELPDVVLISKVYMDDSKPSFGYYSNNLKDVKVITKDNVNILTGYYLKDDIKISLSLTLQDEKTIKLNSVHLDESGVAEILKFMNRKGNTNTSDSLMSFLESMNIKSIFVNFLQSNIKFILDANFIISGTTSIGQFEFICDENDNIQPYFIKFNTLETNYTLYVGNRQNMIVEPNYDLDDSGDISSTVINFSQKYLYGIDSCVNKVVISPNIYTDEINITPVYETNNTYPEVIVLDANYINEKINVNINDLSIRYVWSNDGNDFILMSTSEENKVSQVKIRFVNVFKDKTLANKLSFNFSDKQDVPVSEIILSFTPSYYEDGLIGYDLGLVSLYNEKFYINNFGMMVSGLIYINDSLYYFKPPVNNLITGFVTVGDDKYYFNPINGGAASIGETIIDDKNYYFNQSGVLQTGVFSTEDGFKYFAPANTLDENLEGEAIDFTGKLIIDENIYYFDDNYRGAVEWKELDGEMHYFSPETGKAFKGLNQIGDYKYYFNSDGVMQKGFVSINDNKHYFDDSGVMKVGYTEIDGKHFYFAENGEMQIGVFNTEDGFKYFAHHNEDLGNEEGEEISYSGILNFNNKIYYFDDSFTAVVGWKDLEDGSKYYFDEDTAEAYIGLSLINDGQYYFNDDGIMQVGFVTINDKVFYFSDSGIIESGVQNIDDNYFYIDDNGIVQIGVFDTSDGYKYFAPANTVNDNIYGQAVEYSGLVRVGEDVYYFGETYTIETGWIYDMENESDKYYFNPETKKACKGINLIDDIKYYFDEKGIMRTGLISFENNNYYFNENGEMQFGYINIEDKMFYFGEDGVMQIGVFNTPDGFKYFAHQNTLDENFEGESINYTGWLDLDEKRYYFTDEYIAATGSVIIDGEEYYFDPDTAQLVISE
* = called active by the depositor; / = no result given.

SMILES | Y pestis TopoI | Mtb BioA inh | TcdB inh
O=C(C[C@@H]1CC[C@H]2[C@@H](COC[C@@H](O)CN2Cc2ccc(Oc3ccccc3)cc2)O1)N1CCc2ccccc2C1 | / | -1.3 | -4.8
CC(C)c1cc(CN2CCN(Cc3ccc(F)c(F)c3)C(CCO)C2)[nH]n1 (stereo not drawn) | -3.1 | 2.6 | 10.1*
CCOC(=O)C1=C(CN2CCN(C(=O)c3ccco3)CC2)NC(=O)NC1c1ccc(Cl)cc1 (stereo not drawn) | 31.1 | -0.5 | -2.3
CC1(C)CC(=O)C=C(c2ccc(COC(=O)/C=C/c3ccccc3)cc2)C1=O | 55.6* | -0.3 | 0.5
Cc1cc(-c2ccccc2)nc(N/N=C/c2ccc(O)cc2)n1 | -6.3 | 0.8 | 2.2
COc1ccccc1C#Cc1ccc2c(c1)[C@H]1[C@H](CCN1C(=O)c1ccc(F)cc1)[C@H](CO)N2 | / | / | -1.5
CC1(C)Cc2nc(N3CCCC3)c(C#N)cc2CO1 | 2.3 | / | 3.7
O=C(Nc1cccc(Cl)c1)N(CCCN1CCOCC1)Cc1ccccc1F | 2.2 | 15.0 | 1.2
CCOc1ccc(C(C(=O)NC2CCCCC2)N(C(=O)c2ccccn2)c2cccnc2)cc1 (stereo not drawn) | 0.4 | / | 1.5
O=C(Nc1ccccc1Cl)OCC#CCOC(=O)Nc1ccccc1Cl | 54.7* | -1.4 | 0.3
CC(C)CN(C(=O)COC(=O)c1cc2ccccc2cc1O)c1c(N)n(Cc2ccccc2)c(=O)[nH]c1=O | 80.0* | -1.9 | 1.5
COc1ccc(-c2nnc(CSc3nc4ccccc4c(=O)n3C)o2)cc1OC | -1.8 | / | 0.3
Cc1cc(C(=O)Nc2ccccc2Cl)c2ccccc2n1 | -1.1 | -2.0 | 1.1
Cc1cc(O)ccc1NC(=O)c1ccccc1 | 1.9 | / | 12.1*
CC(C)NC(=O)N[C@H]1CC[C@@H](CCn2cc(-c3ccccc3)nn2)O[C@@H]1CO | / | -0.9 | 0.4
CCS(=O)(=O)N1CC(=O)N2[C@H](CO)[C@H](c3ccc(-c4ccc(C)cc4)cc3)[C@@H]2C1 | / | / | 0.4
C[C@@H]1CN([C@H](C)CO)C(=O)Cc2cc(NS(=O)(=O)c3cccs3)ccc2O[C@@H]1CN(C)S(=O)(=O)c1ccc(Cl)cc1 | / | 1.4 | -0.8
Cc1cc(C)c2nc(C)cc(N/N=C/c3ccc(O)cc3)c2c1 | -4.9 | -1.6 | 16.4*
c1ccc2[nH]c(-c3ccc4c(c3)OCO4)nc2c1 | 6.2 | 2.1 | 11.2*
COc1cccc(-n2c(SCC(=O)N3CCOCC3)nnc2-c2c[nH]c3ccccc23)c1 | 9.9 | -0.6 | 11.0*
Cc1onc(-c2ccccc2)c1C(=O)N/N=C/c1cn(C)c2ccccc12 | 11.7 | 0.3 | 13.4*
Cc1cc(N2CCCC2=O)ccc1S(=O)(=O)Nc1c(C)nn(C)c1C | -5.0 | 2.0 | -4.5
C/C=C/c1cnc2c(c1)C(=O)N([C@H](C)CO)C[C@H](C)[C@H](CN(C)S(=O)(=O)c1ccc(OC)cc1)O2 | / | -1.6 | -0.7
CC1CC(=O)N(c2ccc(NCCc3ccc(O)cc3)c([N+](=O)[O-])c2)C1=O (stereo not drawn) | -1.9 | 4.4 | 12.1*
CCCCCn1c(CN2CCN(C(=O)c3ccco3)CC2)nc2c1c(=O)n(C)c(=O)n2C | 30.3 | 7.0 | 3.2
SMILES | Y pestis TopoI | Mtb BioA inh | TcdB inh
CN(C)CC#Cc1cccc(-c2nc(C(=O)O)cc3c2[C@H](CCO)N(S(=O)C(C)(C)C)C3)c1 (stereo partly drawn) | / | -1.6 | -0.1
CN(C)C(=O)c1cccc(-c2ccc([C@H]3[C@@H](C#N)N(C(=O)C4CC4)[C@@H]3CO)cc2)c1 | / | -0.3 | 2.7
CCCC#Cc1ccc2c(c1)O[C@H](CN(C)C(=O)CN(C)C)[C@@H](C)CN([C@@H](C)CO)S2(=O)=O | / | -2.1 | 0.1
CCNC(=O)C[C@H]1CC[C@@H]2[C@H](COC[C@@H](O)CN2C(=O)c2ccccn2)O1 | / | -1.7 | /
CCCn1c(N)c(C(=O)COC(=O)c2cccc(S(=O)(=O)N3CCOCC3)c2)c(=O)[nH]c1=O | 5.0 | -0.2 | 13.4*
COc1cccc(NC(=O)Nc2ccc3c(c2)C(=O)N(C)[C@@H]2CC[C@H](CC(=O)NCCc4ccccc4)O[C@@H]2CO3)c1 | / | 0.2 | /
O=C(Nc1ccc(-c2nc3ccccc3[nH]2)cc1)c1ccc2c(c1)OCO2 | 11.5 | -1.1 | 1.2
COc1ccc2c3c(n(C)c2c1)[C@@H](CO)N(Cc1cc(F)ccc1F)CC31CCN(C(C)=O)CC1 | / | / | -0.3
CCOC(=O)N1CCN(C(=S)NC(=O)c2cccc(OC)c2)CC1 | -5.8 | -1.0 | -0.4
CO[C@@H]1CN(C)C(=O)c2ccc(NC(=O)Nc3ccc(Cl)cc3)cc2OC[C@H](C)N(C(=O)Nc2c(C)noc2C)C[C@H]1C | / | -0.5 | -0.4
COC(=O)[C@H]1[C@H](CO)[C@H]2Cn3c(ccc(-c4ccc(F)cc4)c3=O)[C@H]2N1C(=O)C1CCC1 | / | 1.6 | -0.6
O=C(C[C@H]1CC[C@@H]2[C@H](COC[C@@H](O)CN2C(=O)c2ccccn2)O1)NC1CCC1 | / | -0.8 | 15.1*
C[C@@H]1CN([C@H](C)CO)C(=O)c2cccc(N(C)C)c2O[C@@H]1CN(C)Cc1ccc2c(c1)OCO2 | / | -1.1 | -3.8
CC(C)(C)OC(=O)NCCCCCc1nnc(SCc2ccccc2)o1 | 56.9* | 1.0 | 0.9
CCOc1ccc2oc(C(=O)OCC(=O)N(CC(C)C)c3c(N)n(Cc4ccccc4)c(=O)[nH]c3=O)c(C)c2c1 | 18.1 | -1.1 | 1.0
